Among the data in ChEMBL document CHEMBL3433997, “St. Jude Leishmania screening dataset” (2016) are inhibition values, retold here.

Molecules are shown by their SMILES.

In one experiment the target is Solute carrier family 2, facilitated glucose transporter member 1 (Homo sapiens) (UniProt P11166). Nature of the experiment: ST_JUDE_LEISH: Cytotoxicity at 2uM final concentration against transgenic Leishmania Mexicana promastigotes LmGLUT1 that are glucose transport deficient and complemented with the human glucose transporter GLUT1. Activity is measured by DNA content using SYBR green in vitro. The class given is functional.
Solute carrier family 2, facilitated glucose transporter member 1 (Homo sapiens), sequence (P11166 whole entry): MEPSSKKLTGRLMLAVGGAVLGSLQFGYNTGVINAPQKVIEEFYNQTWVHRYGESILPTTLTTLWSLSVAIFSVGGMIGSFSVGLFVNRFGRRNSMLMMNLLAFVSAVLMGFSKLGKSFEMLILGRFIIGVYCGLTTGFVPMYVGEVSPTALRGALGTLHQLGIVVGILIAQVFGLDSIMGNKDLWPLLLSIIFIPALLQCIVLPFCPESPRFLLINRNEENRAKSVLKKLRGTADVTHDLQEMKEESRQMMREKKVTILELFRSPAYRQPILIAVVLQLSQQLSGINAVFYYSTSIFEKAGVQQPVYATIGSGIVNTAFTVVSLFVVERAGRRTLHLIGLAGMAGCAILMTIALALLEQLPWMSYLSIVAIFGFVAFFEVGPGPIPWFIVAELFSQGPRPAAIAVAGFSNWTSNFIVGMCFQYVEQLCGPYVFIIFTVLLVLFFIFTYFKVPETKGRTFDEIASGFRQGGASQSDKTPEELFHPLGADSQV
The inhibition is the drop in the measured response relative to a control, in per cent. As for `COCCNCc1ccc(-c2ccc3c(Nc4ccc(Cl)cc4F)ccnc3c2)o1`, the inhibition was 2.75%.

In the case of `CCNc1cc(C(=O)N[C@@H](Cc2ccccc2)[C@H](O)CNC2CCCC2)cc(N2CCCC2=O)c1`, the inhibition turned out to be 3.87%.

As to `CCOC(=O)COc1cccc(CNc2ccc3nc(N)nc(N)c3c2)c1`, the inhibition came to 2.95%.

In the case of `CN1CCN(C(C(=O)NCc2cc(Cl)cc(Cl)c2)c2ccc(Nc3cccc(C(F)(F)F)c3)cc2)CC1` (stereo not drawn), the inhibition was 1%.

Regarding `O=C1CC(C(=O)Nc2cccc(-c3cccc(-c4nc5ccccc5[nH]4)c3)c2)c2ccccc2N1` (stereo not drawn), the inhibition was 7.77%.

Turning to `COc1ccc(-c2cccc(NC(=O)c3cccc(C#N)c3)c2)cc1CN(C)CCO`, the inhibition worked out at 3.7%.

As to `Cc1ccc(CCC(C)NCC(O)c2cccc(C(F)(F)F)c2)cc1` (stereo not drawn), the inhibition is -0.37%.

Take `CCCC(C(=O)OCCNC)(c1ccccc1)c1ccccc1`: the inhibition came to 1.4%.

On to `Nc1cccc(CNCc2ccc(-c3ccc(-c4nc5cc(C(F)(F)F)ccc5[nH]4)s3)cc2)c1`, for which the inhibition came to 2.29%.

As to `O=S(=O)(Nc1cccc(CCN2CCC(N3CCCCC3)CC2)c1)c1cccc(C(F)(F)F)c1`, the inhibition came to 0.17%.

Take `O=C(C=Cc1ccc(Cl)c(Cl)c1)NCCCCCN1CCC(CCNC(=O)C(c2ccccc2)c2ccccc2)CC1`: the inhibition was found to be 3.47%.

Take `N#Cc1ccc(Cn2ccc3c4c(N)nc(N)nc4ccc32)cc1`: the inhibition came to 82.6%.

For the compound `O=C(Nc1ccc2c(c1)OCO2)c1cc(-c2cccnc2)nc2ccc(Cl)cc12`, the inhibition was found to be 3.49%.

Turning to `c1ccc(CN2CCC(NCc3ccc(-c4ccc(CNC5CCCC5)cc4)cc3)CC2)cc1`, the inhibition was 1.73%.

As to `CC(C#N)Cc1ccc(-c2cnc(N)c3cc(-c4ccnc(N)n4)ccc23)cc1` (stereo not drawn), the inhibition came to 5.38%.

For `CC(C)N1CCC(NC(=O)N2CCCN(c3ncnc4cc(-c5ccc(Cl)cc5)sc34)CC2)CC1`, the inhibition was -0.49%.

For `COc1cccc(OC)c1CN1CCC(N(C)CCCCCCCCCN2CCC(OC(=O)Nc3ccccc3-c3ccccc3)CC2)CC1`, the inhibition was 113%.

`O=C(NC1CCN(c2ccnc3cc(Cl)ccc23)C1)c1ccc(C(F)(F)F)cc1` (stereo not drawn): the inhibition was found to be 3.93%.

As for `Cc1nccn1Cc1cc(C(C)(C)C)c(O)c(C(C)(C)C)c1`, the inhibition is 3.44%.

In the case of `CCCCC(CCCC)CN1C(=O)C(c2ccccc2)(c2ccccc2)N=C1N`, the inhibition was 1.9%.

Regarding `Cc1ccc(O)c(C(=O)c2cnc3c(c2)c(-c2ccc(F)cc2)c(C#N)c(=O)n3C)c1`, the inhibition was found to be 8.51%.

Consider `CCOc1cc2c(cc1OCC)C(c1cc(OC)c(O)cc1Cl)NCC2` (stereo not drawn), for which the inhibition is 2.01%.

Consider `CCN(CC)CCCC(C)N/C(=N\c1ccccc1Br)Nc1ccc(C#N)cc1O` (stereo not drawn), for which the inhibition is 1.03%.

For `N=C(N)c1ccc2[nH]c(SCc3ccccc3)nc2c1`, the inhibition came out at 1.18%.

For `O=C(NCCN1CCN(S(=O)(=O)c2ccc(OC3CCNCC3)c(Br)c2)CC1)c1ccc(Cl)c(Cl)c1`, the inhibition turned out to be 3.33%.

As for `Cc1cc(C(=O)N(Cc2ccc(-c3ccc(CNCCc4ccc(S(C)(=O)=O)cc4)cn3)cc2)C(C)CN(C)C)ccc1[N+](=O)[O-]` (stereo not drawn), the inhibition was determined as 7.26%.

For the compound `Cc1[nH]c(-c2ccc(F)cc2)cc1C(=O)NC1CCN(Cc2ccccc2)CC1`, the inhibition stood at 1.59%.

With `Cc1cc(-c2ccc(Cl)cc2)c2c(N)c(C(=O)Nc3ccc(F)cc3)sc2n1`, the inhibition is 0.19%.

With `CN(CC(=O)Nc1cc(C(F)(F)F)ccc1-n1cncn1)Cc1nc2ccccc2s1`, the inhibition is 2.07%.

Consider `CN1CCCN(Cc2cccc(-c3ccc(NC(=O)c4cccc(C#N)c4)cc3)c2)CC1`, for which the inhibition was determined as 28.9%.

As to `Cc1cc(N2CCCN(C)CC2)nc(Nc2ccc(Br)cc2)n1`, the inhibition amounted to 5.39%.

Turning to `c1ccc2c(c1)CN(CC1CC1)CC1(CCN(Cc3c[nH]c4cnccc34)CC1)O2`, the inhibition was -0.99%.

Take `CCCCCCCc1c(C)nc2c(OC)cccc2c1O`: the inhibition turned out to be 5.31%.

`O=C(NCCc1ccc(Cl)c(Cl)c1)C1CCCN(C(=O)c2ccc(O)c(-c3ccc(Cl)c(Cl)c3)c2)C1` (stereo not drawn): the inhibition is 1.33%.

As to `Cc1[nH]c(C)c(-c2ccc(-c3cccc(C(F)(F)F)c3)nc2)c(=O)c1Br`, the inhibition turned out to be 9.61%.

Take `CN1CCCN(Cc2ccc(-c3cccc(NC(=O)c4cccc(C#N)c4)c3)cc2)CC1`: the inhibition was found to be 8.55%.

Consider `Cc1cc(NCCCN2CCCC2=O)n2c(nc3ccccc32)c1C#N`, for which the inhibition came to 0.96%.

As for `CC(=O)Nc1ccc(OCCCCN(Cc2ccccc2C(F)(F)F)c2ccc(C#N)c(C(F)(F)F)c2)cc1`, the inhibition was found to be 1.93%.

For `CC(C)(C)c1ccc(NC(=O)c2ccc(CN3CCCN(CC4CCCCC4)CC3)cc2)cc1`, the inhibition is 3.27%.

A further experiment has as its target Hexose transporter 1 (Plasmodium falciparum) (UniProt O97467). Nature of the experiment: ST_JUDE_LEISH: Cytotoxicity at 2uM final concentration against transgenic Leishmania Mexicana promastigotes LmPfHT that are glucose transport deficient and complemented with the Plasmodium falciparum hexose transporter. Activity is measured by DNA content using SYBR green in vitro. The class given is functional.
Turning to `COCCNCc1ccc(-c2ccc3c(Nc4ccc(Cl)cc4F)ccnc3c2)o1`, the inhibition was found to be 2.3%.

In the case of `CCNc1cc(C(=O)N[C@@H](Cc2ccccc2)[C@H](O)CNC2CCCC2)cc(N2CCCC2=O)c1`, the inhibition amounted to 3.77%.

As to `CCOC(=O)COc1cccc(CNc2ccc3nc(N)nc(N)c3c2)c1`, the inhibition came out at 1.84%.

In the case of `CN1CCN(C(C(=O)NCc2cc(Cl)cc(Cl)c2)c2ccc(Nc3cccc(C(F)(F)F)c3)cc2)CC1` (stereo not drawn), the inhibition is -2.61%.

Regarding `O=C1CC(C(=O)Nc2cccc(-c3cccc(-c4nc5ccccc5[nH]4)c3)c2)c2ccccc2N1` (stereo not drawn), the inhibition is 6.55%.

Take `COc1ccc(-c2cccc(NC(=O)c3cccc(C#N)c3)c2)cc1CN(C)CCO`: the inhibition worked out at 5.06%.

With `Cc1ccc(CCC(C)NCC(O)c2cccc(C(F)(F)F)c2)cc1` (stereo not drawn), the inhibition was 0.53%.

In the case of `CCCC(C(=O)OCCNC)(c1ccccc1)c1ccccc1`, the inhibition amounted to 0.51%.

`Nc1cccc(CNCc2ccc(-c3ccc(-c4nc5cc(C(F)(F)F)ccc5[nH]4)s3)cc2)c1`: the inhibition was found to be 1.24%.

Take `O=S(=O)(Nc1cccc(CCN2CCC(N3CCCCC3)CC2)c1)c1cccc(C(F)(F)F)c1`: the inhibition stood at 3.24%.

Turning to `O=C(C=Cc1ccc(Cl)c(Cl)c1)NCCCCCN1CCC(CCNC(=O)C(c2ccccc2)c2ccccc2)CC1`, the inhibition is 1.79%.

Turning to `N#Cc1ccc(Cn2ccc3c4c(N)nc(N)nc4ccc32)cc1`, the inhibition was found to be 84.2%.

In the case of `O=C(Nc1ccc2c(c1)OCO2)c1cc(-c2cccnc2)nc2ccc(Cl)cc12`, the inhibition amounted to 0.67%.

On to `c1ccc(CN2CCC(NCc3ccc(-c4ccc(CNC5CCCC5)cc4)cc3)CC2)cc1`, for which the inhibition worked out at 1.09%.

On to `CC(C#N)Cc1ccc(-c2cnc(N)c3cc(-c4ccnc(N)n4)ccc23)cc1` (stereo not drawn), for which the inhibition came out at 3.48%.

In the case of `CC(C)N1CCC(NC(=O)N2CCCN(c3ncnc4cc(-c5ccc(Cl)cc5)sc34)CC2)CC1`, the inhibition amounted to 0.6%.

In the case of `COc1cccc(OC)c1CN1CCC(N(C)CCCCCCCCCN2CCC(OC(=O)Nc3ccccc3-c3ccccc3)CC2)CC1`, the inhibition came out at 108%.

On to `O=C(NC1CCN(c2ccnc3cc(Cl)ccc23)C1)c1ccc(C(F)(F)F)cc1` (stereo not drawn), for which the inhibition is 3.66%.

For the compound `Cc1nccn1Cc1cc(C(C)(C)C)c(O)c(C(C)(C)C)c1`, the inhibition came to 2.22%.

Take `CCCCC(CCCC)CN1C(=O)C(c2ccccc2)(c2ccccc2)N=C1N`: the inhibition is 1.66%.

In the case of `Cc1ccc(O)c(C(=O)c2cnc3c(c2)c(-c2ccc(F)cc2)c(C#N)c(=O)n3C)c1`, the inhibition worked out at 4.73%.

As to `CCOc1cc2c(cc1OCC)C(c1cc(OC)c(O)cc1Cl)NCC2` (stereo not drawn), the inhibition turned out to be 0.45%.

Take `CCN(CC)CCCC(C)N/C(=N\c1ccccc1Br)Nc1ccc(C#N)cc1O` (stereo not drawn): the inhibition was 0.06%.

As to `N=C(N)c1ccc2[nH]c(SCc3ccccc3)nc2c1`, the inhibition came out at 1.38%.

Consider `O=C(NCCN1CCN(S(=O)(=O)c2ccc(OC3CCNCC3)c(Br)c2)CC1)c1ccc(Cl)c(Cl)c1`, for which the inhibition came out at 3.46%.

As for `Cc1cc(C(=O)N(Cc2ccc(-c3ccc(CNCCc4ccc(S(C)(=O)=O)cc4)cn3)cc2)C(C)CN(C)C)ccc1[N+](=O)[O-]` (stereo not drawn), the inhibition came to 5.46%.

`Cc1[nH]c(-c2ccc(F)cc2)cc1C(=O)NC1CCN(Cc2ccccc2)CC1`: the inhibition is 3.23%.

Regarding `Cc1cc(-c2ccc(Cl)cc2)c2c(N)c(C(=O)Nc3ccc(F)cc3)sc2n1`, the inhibition was -2.52%.

Regarding `CN(CC(=O)Nc1cc(C(F)(F)F)ccc1-n1cncn1)Cc1nc2ccccc2s1`, the inhibition amounted to 2.69%.

Consider `CN1CCCN(Cc2cccc(-c3ccc(NC(=O)c4cccc(C#N)c4)cc3)c2)CC1`, for which the inhibition was determined as 12.9%.

Turning to `Cc1cc(N2CCCN(C)CC2)nc(Nc2ccc(Br)cc2)n1`, the inhibition was -1.23%.

In the case of `c1ccc2c(c1)CN(CC1CC1)CC1(CCN(Cc3c[nH]c4cnccc34)CC1)O2`, the inhibition was found to be 0.39%.

With `CCCCCCCc1c(C)nc2c(OC)cccc2c1O`, the inhibition came to 8.11%.

For the compound `O=C(NCCc1ccc(Cl)c(Cl)c1)C1CCCN(C(=O)c2ccc(O)c(-c3ccc(Cl)c(Cl)c3)c2)C1` (stereo not drawn), the inhibition came out at 2.53%.

Consider `Cc1[nH]c(C)c(-c2ccc(-c3cccc(C(F)(F)F)c3)nc2)c(=O)c1Br`, for which the inhibition is 8.1%.

On to `CN1CCCN(Cc2ccc(-c3cccc(NC(=O)c4cccc(C#N)c4)c3)cc2)CC1`, for which the inhibition worked out at 4.85%.

In the case of `Cc1cc(NCCCN2CCCC2=O)n2c(nc3ccccc32)c1C#N`, the inhibition turned out to be 3.33%.

With `CC(=O)Nc1ccc(OCCCCN(Cc2ccccc2C(F)(F)F)c2ccc(C#N)c(C(F)(F)F)c2)cc1`, the inhibition amounted to 6.69%.

`CC(C)(C)c1ccc(NC(=O)c2ccc(CN3CCCN(CC4CCCCC4)CC3)cc2)cc1`: the inhibition was 1.6%.
